In PubChem BioAssay AID651820 (National Center for Advancing Translational Sciences (NCATS), 2012):
About 12,000 (3.5%) of roughly 340,000 compounds were called active. Inconclusive results (about 18%) are left out. This is one part of a sample in which actives are shown more often than they occur. Values without a mark were called inactive. Calls follow the shape of the dose curve; as a rule, active = well fitted inhibition curve with a large enough effect; inconclusive = small, poorly fitted or top-dose-only effect, or another doubt; inactive = no such curve, though single readings can be large or run the other way.
% is scaled to controls: 0 for no effect and ±100 for the full control effect; potency is read from the fitted curve at half-maximal effect.

Test: qHTS Assay for Inhibitors of Hepatitis C Virus (HCV)
Conditions: Huh7.5.1 HCVcc-Cre infection, luciferase reporter, 44 h; series mostly up to 41.8 µM; activity change, negative = inhibition: at the top concentration
Summary of the method: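 Seed cells (1,000/well) for 4 h; treat with compound and infect with HCVcc-Cre, moi about 0.5. Incubate 44 h, then detect luciferase activity.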
For `O=Cc1cn(Cc2ccccc2)nc1-c1cccnc1`, the “activity change, negative = inhibition” value was 5.66%. For `O=C(c1cnccn1)N1CCN(S(=O)(=O)c2cccc(Cl)c2)CC1`, the “activity change, negative = inhibition” value was 5.65%. In the case of `O=C(CSc1nc2ccccc2c(=O)n1-c1ccc(F)cc1)NC1CC1`, the Potency is reported as “inactive”. With `C[C@@H]1CN([C@@H](C)CO)C(=O)c2cccc(NS(=O)(=O)c3ccc(F)cc3)c2O[C@H]1CN(C)C(=O)NC1CCCCC1` the “activity change, negative = inhibition” value was -10.1%. With `CCC(=O)Nc1ccc(C(=O)CSc2nnc(CNc3ccc(Cl)cc3)o2)cc1OC` the Potency was 5.01 µM (active). In the case of `COCCN(C(=S)Nc1ccccc1OC)C1CCN(C(C)C)CC1`, the “activity change, negative = inhibition” value is reported as -1.86%. For `COc1cc2ccccc2cc1C(=O)N1CCOCC1`, the “activity change, negative = inhibition” value was -2.47%. For `c1ccc(CSCCc2ccncc2)cc1`, the “activity change, negative = inhibition” value was -1.66%. With `C[C@H](CO)N1C[C@H](C)[C@@H](CN(C)C(=O)Nc2ccc3c(c2)OCO3)Oc2c(cccc2N(C)C)C1=O` the “activity change, negative = inhibition” value was 4.83%. For `COc1ccc(-n2nc(C(=O)NCC(=O)N3CCN(c4ccccc4OC)CC3)c3ccccc3c2=O)c(OC)c1`, the “activity change, negative = inhibition” value was -14%. In the case of `CN(C)CCNC(=O)Cc1ccc([N+](=O)[O-])cc1`, the “activity change, negative = inhibition” value is reported as 5.72%. In the case of `CC1(C)CC(=O)C=C(c2ccc(Cl)c(C(F)(F)F)c2)C1`, the “activity change, negative = inhibition” value is reported as 9.91%. For `COc1ccc(S(=O)(=O)N2CCCC2CNC(=O)C(=O)NC2CC2)cc1` (stereo not given), the “activity change, negative = inhibition” value was 21.9%. In the case of `Cc1ccc(Cl)cc1N1CCN(C(=O)c2cccc3c(=O)c(C)c(-c4ccccc4)oc23)CC1`, the Potency is reported as 10 µM (active). For `CCOC(=O)C(C)N(c1ccccc1Cl)S(C)(=O)=O` (stereo not given), the “activity change, negative = inhibition” value was 7.17%. With `CCOc1ccc(S(=O)(=O)N2CCN(C(=O)c3oc4ccccc4c3C)CC2)cc1` the “activity change, negative = inhibition” value was -5.95%. In the case of `O=C1CCC/C=C\C[C@@H](CC(=O)N(CCO)Cc2ccccc2)C(=O)NCCO1`, the “activity change, negative = inhibition” value is reported as -0.947%. For `CCC(=O)c1cn(CCOc2ccccc2OC)c2ccccc12`, the Potency was 8.91 µM (active). With `CC(=O)N1c2ccc(S(=O)(=O)N3CCCC(C(=O)Nc4cccc(Cl)c4)C3)cc2CC1C` (stereo not given) the Potency was 5.62 µM (active). For `Cc1ccc(C(=O)NCC(=O)NC2CC2)cc1`, the “activity change, negative = inhibition” value was 15.4%. In the case of `C#CCOCCOCCOCCNc1nc(N2CCN(C(=O)[C@H](CCCN=C(N)N)n3cc(C(N)[C@@H](C)CC)nn3)CC2)nc(N2CCN(C(=O)[C@H](CO)n3cc([C@@H](N)C(C)C)nn3)CC2)n1` (stereo not given in full), the “activity change, negative = inhibition” value is reported as -18.2%. In the case of `CC(=O)Oc1ccc(C(=O)Nc2nccs2)cc1`, the “activity change, negative = inhibition” value is reported as 10.5%. In the case of `C[C@@H]1C[C@@H]2O[C@H]2/C=C\C=C\C(=O)Cc2c(Cl)c(O)cc(O)c2C(=O)O1`, the Potency is reported as 3.16 µM (active). With `CN(CC(=O)Nc1ccc(OC(F)(F)F)cc1)C(=O)C1CCC1` the “activity change, negative = inhibition” value was -16.3%. With `c1ccc(-c2c[nH]c(-c3ccccc3)c2)cc1` the “activity change, negative = inhibition” value was -6.21%. For `Cn1c(=O)n(Cc2ccco2)c(=N)c2c3c(sc21)CCCC3`, the Potency was 10 µM (active). For `CCCCn1c(N)c(N(CC(C)C)C(=O)c2cccc(S(=O)(=O)N3CC(C)OC(C)C3)c2)c(=O)[nH]c1=O` (stereo not given), the “activity change, negative = inhibition” value was -10.1%. For `Cn1c(=O)[nH]c(=O)c2c1nc(Br)n2CCCCSc1nc2ccccc2o1`, the Potency was 12.6 µM (active). In the case of `Cc1ccc(S(=O)(=O)NC(=O)Nc2nc(-c3ccc(F)c(F)c3)cs2)cc1`, the “activity change, negative = inhibition” value is reported as -7.66%. For `O=C(CN1C(=O)NC2(CCCCCC2)C1=O)NCc1ccc(F)cc1`, the “activity change, negative = inhibition” value was 3.95%. With `Cc1ccc(S(=O)(=O)n2oc(=O)c(C3CCCCC3)c2N)cc1` the “activity change, negative = inhibition” value was -14.1%. In the case of `CSCCC(NC(=O)COc1ccccc1)C(=O)N(C)CC(=O)Nc1ccc(C)cc1` (stereo not given), the “activity change, negative = inhibition” value is reported as -7.96%. With `CN(C(=O)c1cccc(NC(=O)Cc2ccc(NC(=O)C3CCCN(C(=O)C4CC4)C3)cc2)c1)C1CC1` (stereo not given) the “activity change, negative = inhibition” value was 0.531%. With `O=S(=O)(Nc1ncnc2sccc12)c1cccc(F)c1` the “activity change, negative = inhibition” value was 22.3%. For `Cc1nc(-c2ccc(F)cc2)c(CC(=O)Nc2cc(S(=O)(=O)N3CCCCC3)ccc2C)s1`, the “activity change, negative = inhibition” value was -18.8%. For `O=C(NN1CCOCC1)c1cccc(F)c1`, the “activity change, negative = inhibition” value was 28%. With `O=C(NCCN1C(=O)S/C(=C\c2cccnc2)C1=O)c1cccc(OC(F)F)c1` the “activity change, negative = inhibition” value was 1.89%. In the case of `COc1ccc(-c2nc3cc([N+](=O)[O-])ccc3o2)cc1OC`, the “activity change, negative = inhibition” value is reported as 13.9%. With `O=c1[nH]c(N2CCOCC2)nc2ccccc12` the “activity change, negative = inhibition” value was 9.82%. For `N#Cc1c(/N=C/N2CCCC2)oc(-c2ccccc2)c1-c1ccccc1`, the Potency was 14.1 µM (active). In the case of `Cc1cc(Nc2ccccc2)n(C(=O)c2ccc(N)cc2)n1`, the Potency is reported as 12.6 µM (active). In the case of `Clc1ccc(CN2CCN(/N=C/c3cccnc3)CC2)cc1`, the “activity change, negative = inhibition” value is reported as -3.56%. For `CCOC(=O)c1ccccc1OC(=O)Oc1ccccc1C(=O)OCC`, the “activity change, negative = inhibition” value was -20.5%. With `O=C(/C=C/c1ccco1)Nc1ccc(Oc2ccccc2)cc1` the Potency was 14.1 µM (active). For `Cn1c(SCC(=O)Nc2ccc(N3CCOCC3)cc2)nnc1C(F)(F)F`, the “activity change, negative = inhibition” value was -2.32%. In the case of `Cc1ccc(N2CC(C(=O)Nc3cc(Cl)ccc3-n3cncn3)CC2=O)cc1` (stereo not given), the “activity change, negative = inhibition” value is reported as 8.85%. For `NC(=O)c1ccsc1NC(=O)COC(=O)COc1ccc(C=O)cc1`, the “activity change, negative = inhibition” value was -1.1%. `CCCn1c(C)cc(-c2csc(NC(=O)CCc3nc4ccccc4c(=O)[nH]3)n2)c1C` showed an activity change, negative = inhibition of -6.01% [at 8.37 µM]. For `CC(C)(C)OC(=O)C[C@@H]1C/C=C\C[C@H](CC(=O)N[C@@H](CO)Cc2ccccc2)C(=O)N[C@H](Cc2ccccc2)COC1=O`, the “activity change, negative = inhibition” value was -11.5%. With `Cc1ccc2nc(-c3cccnc3)c(NC3CCCC3)n2c1` the “activity change, negative = inhibition” value was -28.5%.
